Compound activity deposited in PubChem BioAssay by several laboratories.
Shown are actives, neighbours in structure and some others; about 2.3% of the full set was active somewhere.
KKLEB cytotox – cytotoxicity in KKLEB CF airway cells, primary screen, cytotoxicity control for CF NF-kB inhibitor project, cell-based, uHTS, fluorescence assay plates | actives 0.36% (n = 360,000) | activity change (cytotoxicity), % at 5 µM | AID 602141, 2011 | KKLEB CF airway cells viability, ATPlite luminescence, overnight; active compounds read low; cells stimulated with P. aeruginosa culture filtrate;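 active means corrected activity change at or below -50% at 5 µM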
HIF-2a inh – HIF-2a reporter inhibitors, primary screen, luminescence, 786-0 RCC cells; 786-0 RCC cells HIF-2a reporter, luciferase luminescence, overnight; inhibition, % at 18.8 µM; actives 0.72% (n = 360,000);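 active means inhibition of the luminescence signal of 40% or more relative to plate controls, in a single-dose primary screen at 18.75 µM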
CF NFkB block – inhibitors of PAF-induced NF-kB signaling, primary screen, cell-based, GFP fluorescence, uHTS | KKLEB NF-kB-GFP reporter, GFP fluorescence overnight | inhibition, % at 5 µM | actives 0.86% (n = 360,000) | AID 588850, 2011;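 active means at least 50% inhibition at 5 µM, scaled per plate between neutral and stimulator controls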;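 further: PAF is a Pseudomonas aeruginosa culture filtrate used as stimulus; plate controls were PAF-stimulated DMSO wells for no effect and unstimulated DMSO wells for full effect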
iPSC survival up – enhancers of single-cell hiPSC survival, primary screen, ATPlite luminescence. survival enhancement, % at 20 µM. actives 0.044% (n = 360,000). 100% = ROCK inhibitor wells, 0% = DMSO. AID 602274, 2012; in the data active means survival enhancement above about 18%;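 further: cells exposed to compounds for 16 hours before the ATP read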
LGR2 antag – inhibitors of bursicon-induced LGR2 CRE-luciferase signal, primary screen, cell-based, HEK293, CRE-luciferase reporter, bursicon stimulation. bursicon-stimulated, 4 h. actives 0.35% (n = 380,000). AID 720647, 2013. inhibition, % at 9.99 µM;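 active means drop in luminescence signal, shown as inhibition above about 50% in the replicate tests, limit read from the data, passing the limit was not always enough; inconclusive means probably only some replicates passing the limit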;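 further: agonist challenge used bursicon conditioned medium at about half maximal strength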
TWEAK Fn14 block – inhibitors of TWEAK-Fn14 signaling, primary screen, luciferase reporter cells, uHTS; AID 1159606, 2016; TWEAK-stimulated Fn14 reporter cells, luciferase luminescence, 8 h; inhibition, % at 10 µM; actives 2% (n = 360,000); in the data active means inhibition above about 50%
Numbers without * were called inactive; ? = inconclusive; nt = not tested or not shown.

SMILES	KKLEB cytotox	HIF-2a inh	CF NFkB block	iPSC survival up	LGR2 antag	TWEAK Fn14 block
O=C(Nc1nccs1)c1sc2ccccc2c1Cl	-25.9	-67.6	0.2	-3.5	nt	67.0*
O=C(Nc1cc(-c2nc3ncccc3o2)ccc1Cl)c1cccs1	-1.8	-32.0	-28.5	0.0	4.3	-24.7
CCCC(=O)NC(c1cccc([N+](=O)[O-])c1)c1ccc2cccnc2c1O (stereo not drawn)	-5.1	13.4	12.1	-2.9	40.9	13.6
Cc1sc2nc3ccc(NCc4ccco4)nn3c(=O)c2c1C	-7.2	-25.3	28.4	1.3	nt	91.1*
COc1cccc(S(=O)(=O)Nc2ccc3c(c2)[C@H]2C[C@@H](CC(=O)N4CCCCC4)O[C@H](CO)[C@H]2O3)c1	nt	nt	nt	nt	11.4	nt
Fc1ccc(NC(=S)NNc2ncc(C(F)(F)F)cc2Cl)c(F)c1	-8.0	33.9	40.0	-1.8	12.3	29.0
O=[N+]([O-])c1ccc(O)c(C=NN2CCCCC2)c1	-10.6	-40.6	30.8	0.5	-7.2	-19.8
COc1ccc(C)cc1NC(=O)c1ccccc1NS(=O)(=O)c1ccc(Cl)s1	-35.2	-2.8	48.2	0.4	19.1	69.0*
O=C1/C(=C/c2ccccc2)CN(C(=O)CCN2CCOCC2)C/C1=C\c1ccccc1	8.9	84.9*	89.8*	10.5	102.5*	100.4*
Cc1ccc2[nH]c(C(=O)NN=C3CCCCC3)c(-c3ccccc3)c2c1	-4.3	16.5	9.2	0.5	-0.8	50.9*
O=C(Nc1ccc2c(c1)OCO2)N[C@H]1CC[C@H](CCNC(=O)C2CC2)O[C@@H]1CO	nt	nt	nt	nt	2.8	nt
COc1ccc(-c2cc3ccc(F)cc3cn2)cc1	-13.4	-182.9	-37.7	-2.1	62.8*	50.3*
O=C(NCC[C@@H]1CC[C@@H](NS(=O)(=O)c2ccccc2)[C@H](CO)O1)c1ccccc1F	nt	nt	nt	nt	-7.3	nt
O=C(N/N=C1\CCc2ccccc21)c1ccccc1Cl	-13.8	-237.7	-12.0	-1.0	-30.0	-11.9
COc1ccc2c3c(n(C)c2c1)[C@H](CO)N(Cc1ccc2c(c1)OCO2)CC31CN(C(=O)c2ccc3c(c2)OCO3)C1	nt	nt	nt	nt	-0.6	nt
COc1c(Cl)cnn(-c2ccc(C)cc2)c1=O	2.3	-25.9	-15.0	26.9*	-9.7	7.7
CCOC(=O)/C=C(\C)Sc1cc(=O)oc2ccccc12	-34.3	2.8	36.8	-1.5	nt	56.8*
O=C(O)c1cccc(-n2cccc2/C=C2/NC(=O)N(c3cccc(Cl)c3)C2=O)c1	3.9	5.1	22.2	0.1	13.6	58.1*
Cc1cccc(CSC(=N)N)c1	25.1	14.0	-12.7	0.1	-0.2	-2.0
COc1ccc(NS(=O)(=O)c2ccc3ccccc3c2)c2ncccc12	5.4	23.9	51.1*	-0.7	9.5	8.6
CC(C)(C)c1ccc(OC(=O)Nc2ccc(O)c(C(=O)O)c2)cc1	10.1	69.1*	-14.0	-0.3	-21.4	73.1*
COC(=O)c1[nH]c2ccccc2c1NC(=O)CN1CCN(c2cccc(Cl)c2)CC1	0.1	20.7	-6.3	4.4	9.5	58.6*
COCCNC(=O)C[C@@H]1C[C@H]2c3cc(NC(=O)C4CCOCC4)ccc3O[C@H]2[C@H](CO)O1	nt	nt	nt	nt	18.6	nt
O=C(Nc1cccc(Cl)c1N1CCCCC1)c1ccc(N2CCOCC2)c([N+](=O)[O-])c1	-67.8*	10.8	65.4*	-0.4	-1.4	-12.7
COC(=O)c1sccc1N/N=C/c1cccc(OC)c1O	6.5	-81.6	-12.5	-0.7	77.4*	63.0*
SMILES	KKLEB cytotox	HIF-2a inh	CF NFkB block	iPSC survival up	LGR2 antag	TWEAK Fn14 block
Cc1ccc(S(=O)(=O)N(C)C[C@@H]2Oc3ccc(NC(=O)CCN4CCOCC4)cc3C(=O)N([C@H](C)CO)C[C@@H]2C)cc1	nt	nt	nt	nt	-11.1	nt
O=[N+]([O-])c1ccc(-c2nc(-c3cccs3)c(-c3cccs3)[nH]2)cc1	-3.6	-13.8	2.5	0.0	15.5	78.7*
NNc1nc(Nc2ccccc2)nc(Nc2ccccc2)n1	-5.9	-36.0	-2.2	-1.2	-50.2	-7.6
CC1=NN(c2cccc(C(=O)O)c2)C(=O)/C1=C\C=C/c1ccccc1	-14.7	58.7*	63.5*	-0.2	?	90.7*
O=C(Nc1nccs1)c1cc(Cl)nc2ccccc12	1.6	-3.1	-6.9	-0.1	1.6	18.0
Cc1ccc(S(=O)(=O)N(C)C[C@@H]2Oc3ccc(NC(=O)Nc4ccc(F)cc4)cc3CC(=O)N([C@@H](C)CO)C[C@H]2C)cc1	nt	nt	nt	nt	7.1	nt
CCOC(=O)N1CCN(C(=O)COC(=O)c2cc(Cl)c(O)c(Cl)c2)CC1	2.0	15.1	0.3	-0.8	-25.8	71.6*
COc1ccc2c3c([nH]c2c1)[C@H](CO)N(Cc1ccccc1)CC31CN(C)C1	nt	nt	nt	nt	-12.2	nt
C[C@@H]1CN([C@@H](C)CO)C(=O)c2cc(NC(=O)Nc3ccc4c(c3)OCO4)ccc2O[C@H]1CN(C)CC1CCCCC1	nt	nt	nt	nt	-24.0	nt
CC(=O)c1ccc(OCCCC(=O)Nc2ccc(C)c(S(=O)(=O)N3CCCCC3)c2)cc1	13.0	11.3	-0.5	0.2	-8.3	51.0*
Cc1cccc(NC(=O)CSc2nnc(NC(=O)CN3CCCCC3)s2)c1	nt	nt	nt	nt	2.4	nt
CCOc1cc(/C=C2\C(=O)N(Cc3ccc(C)cc3)C(C)=C2C(=O)OC)ccc1O	3.8	31.8	-11.0	-1.9	nt	-2.7
COc1ccc2c3c([nH]c2c1)[C@H](CO)N(Cc1nccs1)CC31CCN(C(=O)C2CCOCC2)CC1	nt	nt	nt	nt	-15.6	nt
c1ccc2c(c1)CCN(c1nc3cc4c(cc3s1)OCO4)C2	-20.1	-178.0	1.4	-2.6	nt	58.4*
O=C(c1cc(COc2ccc3ncccc3c2)on1)N1CCC(O)CC1	-0.8	-81.0	16.4	-0.9	8.2	4.2
CCOC(=O)c1nnc(-c2ccc(C)cc2)nc1Sc1ccccc1Cl	-5.6	22.4	20.7	-1.2	nt	41.2
CCCNC(=O)C[C@@H]1C[C@H]2c3cc(NC(=O)Nc4ccccc4F)ccc3O[C@H]2[C@@H](CO)O1	nt	nt	nt	nt	-11.1	nt
O=C(C=Cc1ccccn1)c1ccccc1	-12.8	-37.7	36.2	-1.8	?	82.1*
Cc1ccc(C(C)C)c(OCCNC(=O)c2cncc(Br)c2)c1	-18.2	14.9	17.8	-1.3	nt	-8.9
COc1ccc(NC(=O)C2CCCN2S(=O)(=O)c2ccc(Cl)cc2)cc1 (stereo not drawn)	6.8	10.1	-13.0	0.0	-22.4	77.2*
CC(Nc1c([N+](=O)[O-])c(=O)oc2ccccc12)C(Cl)c1ccccc1 (stereo not drawn)	4.0	25.2	-8.4	-1.1	15.5	50.2*
